# PubChem BioAssay (NCATS)
# Inconclusive results are not listed. Entries that show only a call come without a potency. Calls of active or inactive are those of the source. Unless noted, calls come from the whole dose curve; as a rule, active = well fitted curve in the direction sought with a large enough effect; inconclusive = small, poorly fitted or top-dose-only effect, or another doubt; inactive = no such curve, though single readings can be large; an effect the other way counts as inactive or inconclusive.
# Columns and labels:
# [1] = qHTS for Inhibitors of Ubiquitin-specific Protease USP2a Using CHOP2 as the Reporter: K633 Counterscreen (AID 652168); note: series mostly up to about 57 µM
# Outline: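 Cell-free interference counterscreen without USP2a: compounds pinned into enzyme-free buffer (20 mM Tris pH 8, 2 mM beta-mercaptoethanol, 0.05% Chaps), then DiUb K48-4IQF substrate added (100 nM stock); fluorescence read kinetically, Ex 525/Em 598.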
# [2] = qHTS for Inhibitors of Ubiquitin-specific Protease USP2a Using CHOP2 as the Reporter: Cytotox Assay (AID 652170); note: nearly all actives have a fitted effect of over 70% in size; note: potency is the fitted concentration of half-maximal effect
# Outline: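 HCT116 human colon cancer cells, 600 per well in DMEM with 10% FBS, exposed to compounds for 72 hr at 37 deg C. ATP measured by CellTiter-Glo luminescence, normalized to DMSO cells and no-cell background.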
# [3] = biological target: Calcium and integrin-binding protein 1 (Homo sapiens) (UniProt Q99828); assay: Primary qHTS for Identification of Calcium Integrin Binding Protein 1 (CIB1) Competitor (AID 1508620);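 note: GST tagged CIB1 binding a fluorescein labelled alphaIIb integrin peptide tracer; top concentration of the series differs between compounds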
# Outline: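 Fluorescence polarization competition: CIB1-GST (1 uM final) preincubated with compound 15 min at room temperature, then FITC-labeled alphaIIb peptide (100 nM final) added for another 15 min. Polarization read at Ex 480/Em 540.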
# [4] = biological target: Mitogen-activated protein kinase 10 (Mus musculus) (UniProt Q61831); assay: JNK3 AlphaScreen Assay (AID 530; active = well fitted curve in either direction with a large enough effect, not every such curve was filed as active;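 note: kinase came from lysate of stimulated human HepG2 cells; signal reports phosphorylation of biotinylated GST-cJun 1-79 at Ser73 with 10 µM ATP; series mostly up to about 57 µM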)
# Outline: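 JNK3 came from HepG2 lysates pre-activated with IL-1beta and TNF-alpha and phosphorylated biotinylated GST-cJun (1-79) at 10 uM ATP, pH 7.6, room temperature. Compounds were titrated. AlphaScreen signal used anti-phospho-cJun (Ser73) antibody.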
# [5] = biological target: Cytochrome P450 3A4 (Homo sapiens) (UniProt P08684); assay: qHTS Assay for Activators of Cytochrome P450 3A4 (AID 885); note: nearly all actives have a fitted effect of over 65% in size
# Outline: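 Human CYP3A4 (20 nM) with Luciferin-PPXE at 25 uM (its KM) in 200 mM KPO4; 10 min compound preincubation, then NADPH regeneration and 60 min reaction at RT. Luciferin read by luminescence; normalized to 57 uM ketoconazole full inhibition.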
# [6] = qHTS for Inhibitors of the vitamin D receptor (VDR): Hit Validation using a Texas Red Assay (AID 602201); note: potency is the fitted concentration of half-maximal effect
# Outline: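 Fluorescence polarization (Ex 595/Em 615 nm) of Texas Red (7 nM) with 1.5 uM VDR-LBD and LG19078 (final concentrations). Compounds were incubated for 2 hours at room temperature.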
# [7] = biological target: Ubiquitin carboxyl-terminal hydrolase 2 (Homo sapiens) (UniProt O75604); assay: qHTS for Inhibitors of Ubiquitin-specific Protease USP2a Using CHOP2 as the Reporter: K484 Substrate (AID 652173);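 note: cleavage of internally quenched K48 di-ubiquitin substrate measured as rising fluorescence over time; nearly all actives have a fitted effect of over 70% in size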; note: potency is the fitted concentration of half-maximal effect
# Outline: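 USP2 (dispensed at 5 nM) was pinned with compounds, then DiUb K48 internally quenched fluorescent substrate (dispensed at 100 nM) was added. The buffer was 20 mM Tris pH 8, 2 mM beta-mercaptoethanol and 0.05% CHAPS. Cleavage was read kinetically as rising fluorescence, Ex 525/Em 598.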
# Chain of Calcium and integrin-binding protein 1 (Homo sapiens) (Q99828 whole entry, looked up): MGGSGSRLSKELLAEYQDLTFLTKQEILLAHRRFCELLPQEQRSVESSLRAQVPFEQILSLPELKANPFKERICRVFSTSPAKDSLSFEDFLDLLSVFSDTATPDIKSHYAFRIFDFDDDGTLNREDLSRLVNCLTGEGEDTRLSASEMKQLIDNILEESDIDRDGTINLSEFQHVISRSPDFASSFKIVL
# Chain of Ubiquitin carboxyl-terminal hydrolase 2 (Homo sapiens) (O75604 whole entry, looked up): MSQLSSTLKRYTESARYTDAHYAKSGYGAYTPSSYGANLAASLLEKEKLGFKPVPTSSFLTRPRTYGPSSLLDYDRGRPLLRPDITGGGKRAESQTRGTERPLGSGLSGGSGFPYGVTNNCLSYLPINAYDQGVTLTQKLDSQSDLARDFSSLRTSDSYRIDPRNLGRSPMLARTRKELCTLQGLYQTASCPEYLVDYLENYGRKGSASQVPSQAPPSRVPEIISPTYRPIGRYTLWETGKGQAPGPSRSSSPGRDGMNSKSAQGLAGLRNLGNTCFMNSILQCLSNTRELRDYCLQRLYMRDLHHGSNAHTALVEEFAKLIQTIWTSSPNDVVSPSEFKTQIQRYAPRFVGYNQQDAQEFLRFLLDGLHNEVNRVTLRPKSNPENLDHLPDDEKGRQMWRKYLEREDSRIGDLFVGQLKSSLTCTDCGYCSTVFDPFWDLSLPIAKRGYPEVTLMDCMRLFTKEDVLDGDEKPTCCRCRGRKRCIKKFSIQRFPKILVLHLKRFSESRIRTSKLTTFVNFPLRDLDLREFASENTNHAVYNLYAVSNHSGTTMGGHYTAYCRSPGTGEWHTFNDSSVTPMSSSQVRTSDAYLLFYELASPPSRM
# Chain of Cytochrome P450 3A4 (Homo sapiens) (P08684 whole entry, looked up): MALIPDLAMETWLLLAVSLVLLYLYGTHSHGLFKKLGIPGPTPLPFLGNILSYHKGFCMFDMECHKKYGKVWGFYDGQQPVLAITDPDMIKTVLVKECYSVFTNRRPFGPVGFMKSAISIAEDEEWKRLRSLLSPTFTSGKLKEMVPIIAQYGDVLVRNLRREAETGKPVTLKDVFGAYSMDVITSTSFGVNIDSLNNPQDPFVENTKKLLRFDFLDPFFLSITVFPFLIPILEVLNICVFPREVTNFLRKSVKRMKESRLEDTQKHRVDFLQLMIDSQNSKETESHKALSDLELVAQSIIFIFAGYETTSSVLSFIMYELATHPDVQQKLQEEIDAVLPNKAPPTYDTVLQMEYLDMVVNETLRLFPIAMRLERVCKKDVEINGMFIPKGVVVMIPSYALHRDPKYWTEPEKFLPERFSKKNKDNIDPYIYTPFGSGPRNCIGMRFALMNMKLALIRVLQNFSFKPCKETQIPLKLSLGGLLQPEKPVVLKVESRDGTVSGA
compound,measurement,setting,value
Cc1ccc(S(=O)(=O)Nc2cnccc2C(=O)Nc2ccc(N3CCOCC3)cc2)cc1,outcome,[1],inactive
same,Potency,[2],inactive
same,Potency,[3],inactive
CCCn1c(-c2ccc(F)cc2)nc2c(N3CCC(N(C)C)C3)nc(C)nc21 (stereo not drawn),outcome,[4],inactive
same,Potency,[5],inactive
same,Potency,[3],inactive
O=C(Cc1ccccc1)Nc1sc2c(c1C(=O)Nc1ccc(Cl)cc1)CCCC2,Potency,[6],4.47 µM (active)
same,Potency,[3],inactive
O=C(Nc1nc(-c2ccccc2)cs1)c1ccccc1S(=O)(=O)Nc1nccs1,outcome,[1],inactive
same,Potency,[2],inactive
same,Potency,[7],12.2 µM (active)
same,Potency,[3],inactive
O=C(CSc1nc2ccc(S(=O)(=O)N3CCOCC3)cc2[nH]1)N1CCOCC1,Potency,[6],inactive
same,Potency,[3],inactive
O=C(Cc1nc2ccc(Cl)cc2[nH]1)Nc1ccc(S(=O)(=O)Nc2nccs2)cc1,outcome,[1],inactive
same,Potency,[2],inactive
same,Potency,[7],30.6 µM (active)
same,Potency,[3],inactive
Cc1ccc(S(=O)(=O)Nc2cnccc2C(=O)Nc2ccccc2)cc1,outcome,[1],inactive
same,Potency,[2],inactive
same,Potency,[3],inactive
Cc1ccc(S(=O)(=O)Nc2cnccc2C(=O)NCc2ccccc2)cc1,outcome,[1],inactive
same,Potency,[2],inactive
same,Potency,[3],inactive
CCCn1c(-c2ccc(F)cc2)nc2c(NCCN(C(C)C)C(C)C)nc(C)nc21,outcome,[4],inactive
same,Potency,[5],inactive
same,Potency,[3],inactive
O=c1[nH]c(CCl)nc2sc3c(c12)CCCC3,outcome,[1],inactive
same,Potency,[2],10.5 µM (active)
same,Potency,[7],inactive
same,Potency,[3],inactive
CCOC(=O)C1CCC(C(=O)Nc2ccc([S+](=O)([O-])Nc3nccs3)cc2)CC1 (stereo not drawn),outcome,[1],inactive
same,Potency,[2],inactive
same,Potency,[7],inactive
same,Potency,[3],inactive
Cc1ccc(-c2cc(C(=O)Nc3ccc(-c4noc(=O)[nH]4)cc3)c3ccccc3n2)cc1C,outcome,[1],inactive
same,Potency,[7],4.32 µM (active)
same,Potency,[3],inactive
O=C(Nc1ccc([S+](=O)([O-])Nc2nccs2)cc1)c1ccccn1,outcome,[1],inactive
same,Potency,[2],inactive
same,Potency,[7],inactive
same,Potency,[3],inactive
Cc1ccc(S(=O)(=O)Nc2cc(C)ccc2C(=O)Nc2nc(-c3ccccc3)cs2)cc1,outcome,[1],inactive
same,Potency,[7],1.53 µM (active)
same,Potency,[3],inactive
Cc1cccc(NC(=O)c2cc(-c3ccc(C)c(C)c3)nc3ccccc23)c1,outcome,[1],inactive
same,Potency,[2],inactive
same,Potency,[7],inactive
same,Potency,[3],inactive
Clc1nc(CN2CCOCC2)nc2sc3c(c12)CCCC3,outcome,[1],inactive
same,Potency,[7],inactive
same,Potency,[3],inactive
CCCCc1ccc(C(=O)Nc2ccc(S(=O)(=O)Nc3nccs3)cc2)cc1,outcome,[1],inactive
same,Potency,[2],inactive
same,Potency,[7],10.9 µM (active)
same,Potency,[3],inactive
COc1cc(NS(=O)(=O)c2ccc(C)cc2)c(C(=O)Nc2nc(-c3ccccc3)cs2)cc1OC,outcome,[1],inactive
same,Potency,[7],2.17 µM (active)
same,Potency,[3],inactive
Cc1ccc(S(=O)(=O)Nc2ccccc2C(=O)Nc2nc(-c3ccc(Cl)cc3)cs2)cc1,outcome,[1],inactive
same,Potency,[2],8.33 µM (active)
same,Potency,[7],1.93 µM (active)
same,Potency,[3],inactive
CC(=O)Nc1ccc(S(=O)(=O)Nc2nccs2)cc1,outcome,[1],inactive
same,Potency,[7],inactive
same,Potency,[3],inactive
O=S(=O)(Nc1nc(CN2CCOCC2)nc2sc3c(c12)CCC3)c1ccc2c(c1)OCCO2,outcome,[1],inactive
same,Potency,[2],inactive
same,Potency,[7],inactive
same,Potency,[3],inactive
Cc1ccc(-c2cc(C(=O)N3CC[S+](=O)([O-])CC3)c3ccccc3n2)cc1C,outcome,[1],inactive
same,Potency,[2],inactive
same,Potency,[7],inactive
same,Potency,[3],inactive
O=C(Nc1ccc(S(=O)(=O)Nc2nccs2)cc1)c1ccnc(-c2ccccc2)c1,outcome,[1],inactive
same,Potency,[2],inactive
same,Potency,[7],13.7 µM (active)
same,Potency,[3],inactive
O=C(Nc1ccc(S(=O)(=O)Nc2nccs2)cc1)C1CCC2(CC1)CC2,Potency,[2],inactive
same,Potency,[3],inactive
Cc1ccc(S(=O)(=O)Nc2ccncc2C(=O)Nc2nc(-c3ccccc3)cs2)cc1,outcome,[1],inactive
same,Potency,[7],4.85 µM (active)
same,Potency,[3],inactive
Cc1ccc(S(=O)(=O)Nc2cnccc2C(=O)Nc2nc(-c3ccc(Cl)c(Cl)c3)cs2)cc1,outcome,[1],inactive
same,Potency,[7],3.06 µM (active)
same,Potency,[3],inactive
CC1CCC(C(=O)Nc2ccc([S+](=O)([O-])Nc3nccs3)cc2)CC1 (stereo not drawn),outcome,[1],inactive
same,Potency,[2],inactive
same,Potency,[7],inactive
same,Potency,[3],inactive
Cc1ccc(-c2cc(C(=O)Nc3ccccn3)c3ccccc3n2)cc1C,Potency,[2],inactive
same,Potency,[3],inactive
O=C(Nc1ccc(S(=O)(=O)Nc2nccs2)cc1)C1CC(OCc2ccccc2)C1 (stereo not drawn),Potency,[2],inactive
same,Potency,[3],inactive
O=c1[nH]c(CCl)nc2sc3c(c12)CCC3,outcome,[1],inactive
same,Potency,[2],14.8 µM (active)
same,Potency,[7],inactive
same,Potency,[3],inactive
